This is a sample that favours compounds with a hit; in the whole collection about 4.3% have one here.
CHOP inhibitor: inhibitors of CHOP promoter induction, primary screen, cell-based, unfolded protein response, luciferase reporter. CHO-K1 CHOP-promoter luciferase, tunicamycin-induced, 15-18 h. inhibition, % at 10 µM. 3.8% of 220,000 active. AID 2732, 2010;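 active = compounds that reduced the stress-induced luciferase reporter signal by more than about 70% of percent inhibition, limit read from the data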;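 note: 0% = tunicamycin plus vehicle and 100% = wells without tunicamycin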
Peg3 prom inh: Peg3 promoter-driven luciferase inhibitors, primary screen, cell-based, HeLa, luciferase luminescence; AID 588405, 2011; HeLa PEG-Prom luciferase reporter, overnight; inhibition, % at 20 µM; 1.7% of 360,000 active;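 active = inhibition of at least 50% at 20 µM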
MITF TRPM1 inh: inhibitors of MITF-dependent TRPM1 promoter reporter, primary screen, cell-based, SK-MEL-5, single point, luciferase; 0.83% of 330,000 active; inhibition, % at 12.5 µM; AID 488899, 2010; SK-MEL-5 TRPM1 promoter luciferase, 24 h;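 active = mean inhibition across replicates of 60% or more, whatever share of single replicates reaches that level; inconclusive = some that reach 60%, reason not given; inactive = mean inhibition across replicates below 60%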
CF NFkB inh: inhibitors of PAF-induced NF-kB signaling, primary screen, cell-based, GFP fluorescence, uHTS; AID 588850, 2011; KKLEB NF-kB-GFP reporter, GFP fluorescence overnight; inhibition, % at 5 µM; 0.86% of 360,000 active;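 active = at least 50% inhibition at 5 µM, scaled per plate between neutral and stimulator controls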;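 note: PAF is a Pseudomonas aeruginosa culture filtrate used as stimulus; plate controls were PAF-stimulated DMSO wells for no effect and unstimulated DMSO wells for full effect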
HIF-2a block: HIF-2a reporter inhibitors, primary screen, luminescence, 786-0 RCC cells; 786-0 RCC cells HIF-2a reporter, luciferase luminescence, overnight; inhibition, % at 18.8 µM; 0.72% of 360,000 active;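 active = inhibition of the luminescence signal of 40% or more relative to plate controls, in a single-dose primary screen at 18.75 µM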
KKLEB cytotox: cytotoxicity in KKLEB CF airway cells, primary screen, cytotoxicity control for CF NF-kB inhibitor project, cell-based, uHTS, fluorescence assay plates | KKLEB CF airway cells viability, ATPlite luminescence, overnight; stronger effect = lower value; cells stimulated with P. aeruginosa culture filtrate | activity change (cytotoxicity), % at 5 µM | 0.36% of 360,000 active;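 active = corrected activity change at or below -50% at 5 µM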
Starred values were filed as active, the others as inactive; u = inconclusive; x = no result shown.

SMILES	CHOP inhibitor	Peg3 prom inh	MITF TRPM1 inh	CF NFkB inh	HIF-2a block	KKLEB cytotox
Cc1nc(CSc2ccc(Cl)cc2)cc(NCc2ccccc2)n1	91*	-74	-8	17	-77	-10
CCCCN1C(=O)C2Cc3c([nH]c4ccccc34)CN2C1=S (configuration not stated)	80*	-72	-18	-92	-89	6
Cc1[nH]n(-c2ccccc2)c(=O)c1/C=N/NC(=O)c1ccc(O)cc1O	x	-10	4	21	-13	-11
O=S(=O)(NCc1ccccc1)NCc1ccccc1	73*	3	4	15	16	-4
CCCCn1nnnc1C1(C)CCC(=O)N1Cc1ccc(OC)cc1 (configuration not stated)	x	x	x	x	14	x
Cc1cccc2sc(N(CCCN(C)C)C(=O)CCc3ccccc3)nc12	9	104*	31	22	10	-15
CCOC(=O)c1c(NC(=O)COC(=O)Cn2c(C)nc3ccccc32)sc2c1CCCC2	74*	7	6	7	5	-17
Cc1ccccc1C(=O)Nc1ccc(S(=O)(=O)N2CCOCC2)cc1	x	-2	11	5	11	4
Cc1ccc(/C=N/NC(=O)CSc2nc3ccccc3c(=O)n2-c2ccccc2C)s1	21	51*	7	-32	11	7
CC(C)(C)NCC(O)CON=C1c2ccccc2-c2ccccc21 (configuration not stated)	-8	84*	-19	-23	25	-1
Nc1c(C(=O)CSc2nc(-c3ccccc3)cs2)c(=O)[nH]c(=O)n1C1CC1	x	3	-12	-3	-9	1
COc1cc(NS(=O)(=O)c2ccc(Nc3nc(-c4ccccc4)cs3)cc2)nc(OC)n1	90*	14	-10	-22	-5	-25
CCN1CCN(CCNC(=O)c2ccc3nc(-c4cccc(C)c4)c(-c4cccc(C)c4)nc3c2)CC1	x	91*	87*	12	2	4
CC(C)(C)c1ccc(OCC(O)CN2CCOCC2)cc1 (configuration not stated)	x	-3	-6	4	-10	0
NC(COCc1ccccc1)c1csc(NC(=O)Nc2cccc(Cl)c2)n1 (configuration not stated)	x	96*	x	17	5	-32
COC(=O)c1ccccc1NC(=O)c1cc(-c2ccco2)on1	x	10	8	-13	4	0
CCN(CC)c1ccc2nc3ccccc3[n+](CC)c2c1	x	57*	67*	-5	17	13
COC(=O)C1=C(C)N(Cc2ccccc2)C(=NCc2cccc(C(F)(F)F)c2)N[C@H]1c1cccc(F)c1	x	100*	94*	84*	10	-97*
O=C(O)c1ccc(-n2ccnc2)c([N+](=O)[O-])c1	8	11	-3	-7	14	1
CCCC(=O)NC(c1cccs1)c1cc(Cl)c2cccnc2c1O (configuration not stated)	75*	45	45	-14	10	5
CCN1CCN(Cc2ccc(NC(=O)c3cc(NC(=O)c4cnn(-c5ccccc5)c4N)cc(OC)c3)cc2C(F)(F)F)CC1	32	-34	79*	45	-18	-8
CC1=CC2=NC(=O)/C(=C\c3cc(C)n(-c4ccc(F)cc4)c3C)C(=N)N2O1	5	11	-1	-18	10	2
O=C1N=c2ccccc2=C1c1sc(=S)n(NC(=O)c2ccccc2)c1O	94*	8	6	16	10	-12
CNC(=O)[C@H]1O[C@@H](n2cnc3c(N)ncnc32)C(O)[C@H]1O (some centres not stated)	-8	x	x	x	x	x
CCOC(=O)CCc1c(C)c2ccc(OCc3cc([N+](=O)[O-])ccc3OC)cc2oc1=O	-21	0	9	3	18	-54*
SMILES	CHOP inhibitor	Peg3 prom inh	MITF TRPM1 inh	CF NFkB inh	HIF-2a block	KKLEB cytotox
O=C(c1ccco1)N(CCCN1CCOCC1)c1nc(-c2ccc(Cl)cc2)cs1	-2	24	-3	5	-9	-17
N=c1c2c(n(Cc3ccc([N+](=O)[O-])cc3)c3c1CCC3)CCCC2	11	13	6	-4	6	7
CCN(C(=O)CO/N=C/c1ccc(OC)cc1OC)c1c(N)n(Cc2ccccc2)c(=O)[nH]c1=O	x	1	-7	3	8	6
CC(C)(C)c1cc(NC(=O)Nc2ccc(Br)cc2Cl)no1	9	-66	-22	17	-133	2
CC(=O)c1c(C)oc2c1cc(O)c1ccccc12	-17	-32	-8	-4	4	17
CC1CCCN(CCCNC(=O)c2ccc3c(c2)N(Cc2cccc(Cl)c2)C(=O)c2ccccc2S3=O)C1 (configuration not stated)	x	57*	x	2	8	0
CCOc1cc(/C=N/NC(=O)COc2ccccc2C)ccc1OC(=O)c1cccs1	76*	20	11	-8	-8	6
COc1ccc(CNC(=O)C2CCCN2)cc1OC (configuration not stated)	7	0	-2	-9	10	4
CCN(C[C@H]1N[C@@](CC)(C(=O)OC)[C@H]2C(=O)N(C)C(=O)[C@@H]12)C(=O)Nc1ccc(C)cc1	x	-2	-11	-5	-32	3
Cc1ccc(N=CC2=C(O)CC(c3cccc(Cl)c3)CC2=O)cc1 (configuration not stated)	29	0	3	0	9	4
N#Cc1c([N+](=O)[O-])cc([N+](=O)[O-])cc1S(=O)(=O)Cc1ccccc1	x	98*	93*	82*	94*	-62*
CC(=NNC(=S)N1CCN(c2ccccn2)CC1)c1nccs1	x	24	x	66*	-129	6
CCOc1ncccc1C(=O)OCC(=O)c1c(N)n(C)c(=O)n(C)c1=O	86*	-4	6	-6	4	8
COc1cccc(-c2nn(C)c3sc(C(=O)N4CCN(c5ccccn5)CC4)cc23)c1	44	57*	37	6	-7	-5

Bioassay records: PubChem, several laboratories
